The full data set covers some 7,900 targets. This sample favours those with a hit. About 0.6% of all pairs of compound and target were hits. Unmarked numbers belong to inactive results.
Assays:
Assay in all cases: log2 fold change, soluble protein after heating vs DMSO (PISA); higher = thermal stabilisation; K562 cells, 10 uM, 30 min; active = over 0.2 and 3.5 SD of the protein, either way, in both replicates (recomputed)
[1] = compound: Cc1sc2c(c1C)C(c1ccc(Cl)cc1)=N[C@@H](CC(=O)OC(C)(C)C)c1nnc(C)n1-2
Method in brief: (§1)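 K562 cells at 2×10^6 cells/mL were treated with 10 μM compound for 30 min. Aliquots were heated for 3 min across 48°C-58°C, pooled, and extracted in PBS with 0.5% NP-40 at 4°C; soluble protein was the supernatant after 21,000xg for 90 min. Soluble protein was quantified by TMTpro 16plex LC-MS/MS with channel sums equalised, and reported as log2 fold change in thermal stability against DMSO controls, with values from duplicates.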

[2] = compound: CC1=C2C(=CC=C1)N=C(N(C2=O)C3=CC=CC=C3C)CN4C=NC5=C(N=CN=C54)N
Method in brief: as §1

[3] = compound: C1=CC=C(C=C1)[C@H](COC2=CC3=C(C=C2)NC(=O)N3)NC(=O)C4=CC=CN(C4=O)CC5=CC(=C(C=C5)F)F
Method in brief: as §1

[4] = compound: CC1=C(SC2=C1C(=N[C@H](C3=NN=C(N32)C)CC(=O)N)C4=CC=C(C=C4)Cl)C
Method in brief: as §1

[5] = compound: c1ccc([C@@H]2C[C@H]2NC2CCNCC2)cc1
Method in brief: as §1

Sequence of UniProt Q7L099 (Q7L099 whole entry, looked up): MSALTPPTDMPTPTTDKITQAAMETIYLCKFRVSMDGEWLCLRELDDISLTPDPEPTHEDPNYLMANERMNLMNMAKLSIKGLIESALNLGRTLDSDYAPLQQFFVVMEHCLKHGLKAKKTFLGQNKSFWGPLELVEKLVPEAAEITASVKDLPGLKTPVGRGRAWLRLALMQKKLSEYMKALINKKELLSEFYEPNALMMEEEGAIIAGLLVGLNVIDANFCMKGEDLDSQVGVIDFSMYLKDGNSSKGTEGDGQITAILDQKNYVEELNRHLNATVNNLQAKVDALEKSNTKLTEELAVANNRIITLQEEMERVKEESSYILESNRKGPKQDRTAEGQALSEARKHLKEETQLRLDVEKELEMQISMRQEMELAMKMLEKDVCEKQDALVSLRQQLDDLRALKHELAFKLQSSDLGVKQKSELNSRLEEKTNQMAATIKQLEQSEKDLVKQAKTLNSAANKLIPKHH
Sequence of UniProt O75056 (O75056 whole entry, looked up): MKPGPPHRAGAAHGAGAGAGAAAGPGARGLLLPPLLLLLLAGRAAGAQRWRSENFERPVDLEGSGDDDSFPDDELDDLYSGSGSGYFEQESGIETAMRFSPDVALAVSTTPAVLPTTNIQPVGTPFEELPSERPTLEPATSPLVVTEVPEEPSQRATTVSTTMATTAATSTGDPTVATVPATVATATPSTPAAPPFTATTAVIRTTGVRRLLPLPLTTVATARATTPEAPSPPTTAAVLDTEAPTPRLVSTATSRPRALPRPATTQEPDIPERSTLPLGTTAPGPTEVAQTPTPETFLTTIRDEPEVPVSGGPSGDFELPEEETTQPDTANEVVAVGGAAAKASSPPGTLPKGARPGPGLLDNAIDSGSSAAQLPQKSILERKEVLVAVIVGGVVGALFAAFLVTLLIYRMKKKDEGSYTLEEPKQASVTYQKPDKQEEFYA
Sequence of UniProt O75446 (O75446 whole entry, looked up): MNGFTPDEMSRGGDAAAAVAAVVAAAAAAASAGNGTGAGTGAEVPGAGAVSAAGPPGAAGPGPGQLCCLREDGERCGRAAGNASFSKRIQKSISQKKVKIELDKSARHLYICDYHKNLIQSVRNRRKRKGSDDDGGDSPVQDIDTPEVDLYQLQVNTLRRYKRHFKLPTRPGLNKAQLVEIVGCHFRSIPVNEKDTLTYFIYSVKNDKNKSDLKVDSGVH
Sequence of UniProt P40938 (P40938 whole entry, looked up): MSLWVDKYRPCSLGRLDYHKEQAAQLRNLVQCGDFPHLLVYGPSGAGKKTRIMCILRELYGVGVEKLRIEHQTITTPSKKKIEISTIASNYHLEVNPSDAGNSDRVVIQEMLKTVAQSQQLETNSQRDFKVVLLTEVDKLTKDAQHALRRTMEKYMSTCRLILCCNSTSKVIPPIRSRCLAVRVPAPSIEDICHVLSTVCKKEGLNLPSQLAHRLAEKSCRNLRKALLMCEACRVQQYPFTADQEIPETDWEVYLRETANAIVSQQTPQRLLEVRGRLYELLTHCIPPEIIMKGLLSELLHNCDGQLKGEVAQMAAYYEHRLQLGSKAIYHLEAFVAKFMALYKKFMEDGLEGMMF
Sequence of UniProt Q5VUM1 (Q5VUM1 whole entry, looked up): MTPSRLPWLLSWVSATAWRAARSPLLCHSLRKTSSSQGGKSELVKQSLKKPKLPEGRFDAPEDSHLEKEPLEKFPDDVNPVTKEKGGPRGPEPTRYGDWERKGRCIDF
Sequence of UniProt P41440 (P41440 whole entry, looked up): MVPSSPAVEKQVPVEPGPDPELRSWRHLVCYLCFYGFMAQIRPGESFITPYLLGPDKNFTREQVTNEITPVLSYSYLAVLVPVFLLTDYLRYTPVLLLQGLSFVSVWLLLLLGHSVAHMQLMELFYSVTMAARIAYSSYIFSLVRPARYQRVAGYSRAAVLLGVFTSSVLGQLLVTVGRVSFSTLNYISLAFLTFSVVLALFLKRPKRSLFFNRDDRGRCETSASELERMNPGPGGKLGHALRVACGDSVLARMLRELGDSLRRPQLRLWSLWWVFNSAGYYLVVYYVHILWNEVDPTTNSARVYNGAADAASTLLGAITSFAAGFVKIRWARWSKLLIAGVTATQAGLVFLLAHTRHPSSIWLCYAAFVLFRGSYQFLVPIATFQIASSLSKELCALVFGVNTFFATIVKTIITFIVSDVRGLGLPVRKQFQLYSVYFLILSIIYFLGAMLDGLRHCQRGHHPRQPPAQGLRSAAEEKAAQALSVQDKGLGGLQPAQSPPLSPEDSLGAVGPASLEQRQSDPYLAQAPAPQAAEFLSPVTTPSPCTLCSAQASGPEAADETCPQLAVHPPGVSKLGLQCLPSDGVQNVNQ
Sequence of UniProt Q9Y6Y8 (Q9Y6Y8 whole entry, looked up): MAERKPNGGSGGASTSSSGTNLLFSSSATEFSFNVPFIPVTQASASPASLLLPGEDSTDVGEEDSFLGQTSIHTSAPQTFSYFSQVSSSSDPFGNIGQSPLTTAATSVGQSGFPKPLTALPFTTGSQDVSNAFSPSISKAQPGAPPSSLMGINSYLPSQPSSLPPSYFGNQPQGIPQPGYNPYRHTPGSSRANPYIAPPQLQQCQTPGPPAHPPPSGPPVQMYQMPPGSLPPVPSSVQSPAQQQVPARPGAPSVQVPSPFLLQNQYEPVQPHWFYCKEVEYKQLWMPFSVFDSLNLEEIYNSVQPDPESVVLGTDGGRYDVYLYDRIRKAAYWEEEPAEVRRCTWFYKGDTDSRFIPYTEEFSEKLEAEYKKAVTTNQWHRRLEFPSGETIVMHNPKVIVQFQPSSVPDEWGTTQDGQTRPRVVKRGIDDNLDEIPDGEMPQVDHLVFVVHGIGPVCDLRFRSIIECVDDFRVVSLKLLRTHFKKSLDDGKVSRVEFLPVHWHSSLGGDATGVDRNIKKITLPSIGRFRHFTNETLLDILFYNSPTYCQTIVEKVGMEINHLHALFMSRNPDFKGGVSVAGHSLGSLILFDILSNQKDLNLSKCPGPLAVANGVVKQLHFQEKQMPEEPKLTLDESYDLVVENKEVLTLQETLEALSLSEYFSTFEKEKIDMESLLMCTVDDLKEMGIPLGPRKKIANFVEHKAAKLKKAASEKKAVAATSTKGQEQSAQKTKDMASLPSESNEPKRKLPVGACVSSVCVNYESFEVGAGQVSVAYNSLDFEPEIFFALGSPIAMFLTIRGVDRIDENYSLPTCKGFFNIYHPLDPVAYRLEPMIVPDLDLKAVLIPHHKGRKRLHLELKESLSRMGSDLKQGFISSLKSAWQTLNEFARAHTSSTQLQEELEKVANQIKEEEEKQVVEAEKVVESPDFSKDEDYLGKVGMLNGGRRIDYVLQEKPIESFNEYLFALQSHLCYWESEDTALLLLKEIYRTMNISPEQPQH
Sequence of UniProt Q8IZV5 (Q8IZV5 whole entry, looked up): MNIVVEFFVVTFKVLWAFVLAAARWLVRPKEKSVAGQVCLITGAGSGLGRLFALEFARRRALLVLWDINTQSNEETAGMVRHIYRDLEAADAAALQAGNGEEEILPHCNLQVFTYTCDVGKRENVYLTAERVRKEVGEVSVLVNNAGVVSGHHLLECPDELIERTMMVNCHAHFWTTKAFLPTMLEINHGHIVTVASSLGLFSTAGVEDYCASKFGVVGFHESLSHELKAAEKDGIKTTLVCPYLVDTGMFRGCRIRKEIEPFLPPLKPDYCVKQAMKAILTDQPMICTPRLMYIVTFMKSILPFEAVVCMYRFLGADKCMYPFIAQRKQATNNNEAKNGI
Sequence of UniProt Q5PRF9 (Q5PRF9 whole entry, looked up): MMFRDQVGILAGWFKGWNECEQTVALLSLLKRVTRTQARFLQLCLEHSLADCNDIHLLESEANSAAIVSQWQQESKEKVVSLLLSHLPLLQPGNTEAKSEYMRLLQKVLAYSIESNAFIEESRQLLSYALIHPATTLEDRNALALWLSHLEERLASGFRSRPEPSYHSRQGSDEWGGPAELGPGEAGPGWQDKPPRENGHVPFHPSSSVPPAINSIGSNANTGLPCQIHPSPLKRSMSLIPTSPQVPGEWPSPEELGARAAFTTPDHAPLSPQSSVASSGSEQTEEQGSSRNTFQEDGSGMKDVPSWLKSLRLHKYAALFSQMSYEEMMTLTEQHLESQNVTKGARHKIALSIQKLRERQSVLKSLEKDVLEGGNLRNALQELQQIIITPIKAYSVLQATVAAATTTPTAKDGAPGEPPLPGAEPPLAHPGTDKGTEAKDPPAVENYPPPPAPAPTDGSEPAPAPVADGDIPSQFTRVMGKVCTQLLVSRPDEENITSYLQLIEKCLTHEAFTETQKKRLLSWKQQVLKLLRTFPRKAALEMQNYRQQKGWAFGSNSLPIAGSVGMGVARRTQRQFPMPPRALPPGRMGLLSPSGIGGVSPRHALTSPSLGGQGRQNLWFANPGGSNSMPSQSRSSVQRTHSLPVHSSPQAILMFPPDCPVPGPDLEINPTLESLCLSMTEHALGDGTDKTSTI
Sequence of UniProt Q99496 (Q99496 whole entry, looked up): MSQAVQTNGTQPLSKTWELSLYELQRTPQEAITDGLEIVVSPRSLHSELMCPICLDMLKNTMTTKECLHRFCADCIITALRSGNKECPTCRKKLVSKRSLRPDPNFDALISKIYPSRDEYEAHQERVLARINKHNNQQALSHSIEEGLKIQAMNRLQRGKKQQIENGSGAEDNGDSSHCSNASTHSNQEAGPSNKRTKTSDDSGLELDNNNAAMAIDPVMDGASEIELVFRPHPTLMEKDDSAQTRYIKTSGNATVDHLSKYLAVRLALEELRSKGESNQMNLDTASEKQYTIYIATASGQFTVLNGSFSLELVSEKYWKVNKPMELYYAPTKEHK
Sequence of UniProt P60903 (P60903 whole entry, looked up): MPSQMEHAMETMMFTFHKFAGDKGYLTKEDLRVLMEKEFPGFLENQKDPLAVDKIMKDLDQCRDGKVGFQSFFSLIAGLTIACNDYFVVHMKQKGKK
Sequence of UniProt Q9BWJ5 (Q9BWJ5 whole entry, looked up): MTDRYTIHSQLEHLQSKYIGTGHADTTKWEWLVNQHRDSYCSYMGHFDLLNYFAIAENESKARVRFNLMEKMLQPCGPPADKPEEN
Sequence of UniProt O14796 (O14796 whole entry, looked up): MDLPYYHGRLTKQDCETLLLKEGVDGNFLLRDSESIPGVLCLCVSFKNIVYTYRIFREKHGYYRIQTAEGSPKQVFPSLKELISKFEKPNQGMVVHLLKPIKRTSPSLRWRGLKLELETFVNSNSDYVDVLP

Target	log2 fold change [1]	log2 fold change [2]	log2 fold change [3]	log2 fold change [4]	log2 fold change [5]
RPS3 (UniProt E9PJN9)	0.141	–	–	–	–
RMDN2 isoform 2 (UniProt Q96LZ7)	–	0.164	–	–	–
RUNX1 isoform 8 (UniProt Q01196)	–	0.025	-0.042	–	–
SEMG2 (UniProt Q02383)	-0.047	–	0.038	0.063	-0.066
RNF2 (UniProt Q99496)	0.064	0.153	0.067	0.014	0.085
RFC3 (UniProt P40938)	-0.019	0.029	-0.005	0.028	-0.074
SERINC1 (UniProt Q9NRX5)	-0.08	0.027	0.021	–	–
SAP30 (UniProt O75446)	–	-0.002	–	-0.006	-0.032
RALGPS2 (UniProt Q86X27)	0.116	-0.093	-0.069	0.073	-0.01
RCOR1 (UniProt Q9UKL0)	0.006	0.114	-0.113	0.021	0.856 (active)
RPS3A (UniProt D6R9B6)	0.248	–	–	–	–
ROMO1 (UniProt P60602)	0.172	–	0.045	-0.061	0.082
RICTOR isoform 3 (UniProt Q6R327)	0.043	–	–	–	–
SCCPDH (UniProt Q8NBX0)	-0.003	0.002	-0.047	0.087	-0.059
SHROOM2 (UniProt Q13796)	-0.008	0.103	0.105	0.102	-0.072
SIK3 (UniProt H0Y4E8)	0.118	0.025	–	0.034	0.028
RNF26 (UniProt Q9BY78)	–	-0.104	0.005	–	–
RBM48 isoform 2 (UniProt Q5RL73)	-0.36	–	0.008	0.058	0.113
RBM6 (UniProt P78332)	0.012	–	–	-0.075	0.076
S100A10 (UniProt P60903)	-0.127	–	0.651	0.061	-0.01

Target	log2 fold change [1]	log2 fold change [2]	log2 fold change [3]	log2 fold change [4]	log2 fold change [5]
RDH10 (UniProt Q8IZV5)	-0.058	0.098	0.113	0.08	-0.031
RUFY3 isoform 3 (UniProt Q7L099)	0.016	0.061	–	-0.004	0.029
RBMY1E (UniProt A6NEQ0)	0.001	–	0.063	-0.02	0.145
SDCBP isoform 2 (UniProt O00560)	0.169	–	-0.08	–	–
SLC19A1 (UniProt P41440)	-0.013	0.045	-0.025	0.065	0.017
RBM25 (UniProt P49756)	0.051	0.005	-0.025	0	0.112
RABGAP1L isoform 5 (UniProt Q5R372)	0.113	–	0.027	0.027	0.066
SLC18B1 (UniProt Q6NT16)	0.009	0.061	0.015	0.028	-0.039
SEPTIN5 (UniProt Q99719)	-0.045	0.014	-0.021	0.069	-0.016
SF3B5 (UniProt Q9BWJ5)	0.007	-0.032	0.056	–	–
RAB5C isoform 2 (UniProt P51148)	0.011	-0.022	-0.007	-0.009	0.018
SDC3 (UniProt O75056)	-0.044	0.071	–	-0.012	0.052
RBM27 (UniProt Q9P2N5)	0.029	0.049	-0.015	0.005	-0.01
RAP2C (UniProt Q9Y3L5)	0.038	-0.012	0	0.055	-0.011
RCOR3 isoform 3 (UniProt Q9P2K3)	-0.06	0.111	-0.139	0.087	1.27 (active)
RPS19 (UniProt M0R2L9)	0.183	–	–	–	–
SH2D1B (UniProt O14796)	0.003	-0.047	–	0.205	0.033
SEC23IP (UniProt Q9Y6Y8)	0.031	0.063	-0.037	0.001	-0.037
SAMD4B (UniProt Q5PRF9)	0.039	–	0.107	-0.027	0.058
SDHAF4 (UniProt Q5VUM1)	-0.025	–	0.053	0.16	0.073

Source: the supplement of paper PMC10849652
